For 39 compounds, growth results are on record in PubChem BioAssay (NCI).

This is part of a sample that, as a whole, favours compounds with a hit. Of some 83,000 tested, about 20% had one in any assay.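 For each line, cells grew in 96-well plates with the test compound present at a single concentration for 48 hours.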 Calls of active or inactive are those of the source. The calls were made as follows: active = growth percent below 10; inactive = the rest.

The first assay deals with HCC-2998 colon. Put plainly: NCI-60 one-dose screen, 48 h (100 = growth as untreated, 0 = no growth, -100 = all killed). To be noted: 10 µM unless noted.
On to `OCCNCCNC(Cc1ccc(Cl)cc1)c1ccccc1` (stereo not drawn), for which the growth is 91.6% (inactive).

With `CC1=C(C(=O)Nc2nc(-c3ccc(Cl)cc3)cs2)[C@H](c2ccc(O)cc2)NC(=O)N1`, the growth was 108% (inactive).

Turning to `O=C(N/N=C\c1cccc([N+](=O)[O-])c1)N/N=C/c1cccc([N+](=O)[O-])c1`, the growth is 109% (inactive).

Turning to `CC1C(/C=N/NC(N)=S)C(C#N)(C#N)C1(C#N)C#N` (stereo not drawn), the growth was 105% (inactive).

As for `CN(C)CCCNC(=O)c1cncnc1Nc1ccc(OCc2cccc(F)c2)c(Cl)c1`, the growth is 6.05% (active).

As to `C=C1C(=O)O[C@H]2[C@H]1CC/C(COC(=O)/C=C\C(=O)NCc1ccc(Cn3c(=O)sn(CCCl)c3=O)cc1)=C\CC[C@@]1(C)O[C@@H]21`, the growth was 117% (inactive).

With `CC1(C)OB(O)c2cc(-c3nc4ccc5[nH]ncc5c4c4c3CCCC4)ccc21`, the growth is 82.9% (inactive).

As for `N=C(N)c1ccc(-c2ccc(-c3ccccc3)s2)cc1`, the growth was -27.7% (active).

With `COc1ccc(CCN(CC(=O)N(CC(N)=O)C2CCC[C@@H]2OCc2ccccc2)C(=O)CN(C(=O)CN(CCc2ccc(Cl)cc2)C(=O)CN(C(=O)CN(C)Cc2ccccc2F)[C@H](C)C2CCCCC2)[C@H](C)C2CCCCC2)cc1OC` (stereo partly drawn), the growth was 0.406% (active).

Turning to `Cc1nnc(-c2ccc3c(c2)nc(/C=C/c2ccccc2)n3C2CCCCC2)o1`, the growth was 87.7% (inactive).

Regarding `Nn1c(=O)c(=O)[nH]c2c(cnn2-c2ccccc2)c1=O`, the growth is 105% (inactive).

In the case of `O=C(O)[C@@H](Cc1ccc2ccccc2c1)NC(=O)n1c2ccccc2c2ccccc21`, the growth is 21.4% (inactive).

On to `C=CCC(CCCC)(C(=O)OCC)C(=O)OCC`, for which the growth is 102% (inactive).

Consider `C#COc1cccc(Nc2ncnc3cc(NC(=O)[C@@H](C)Cl)ccc23)c1`, for which the growth was 15.2% [6.25 µM] (inactive).

With `CC(C)CCN(CCC(C)C)CC(O)c1cc2c(c3ccccc13)CCCC2` (stereo not drawn), the growth was 30.1% (inactive).

As to `O=C(CSc1nnc(-c2cc(-c3ccccc3)nc3ccccc23)n1-c1ccccc1)Nc1ccc(C(=O)/C=C/c2ccc(Cl)cc2)cc1`, the growth is 100% (inactive).

For the compound `CCCCNC(=O)Oc1ccc(/C(=C(/C)Cc2ccc(OC)cc2)c2ccc(OCCN3CCCCCC3)cc2)cc1`, the growth was 83.8% (inactive).

On to `O=C1C(Nc2ccccn2)=C(I)C(=O)c2ncccc21`, for which the growth was 53.1% (inactive).

With `Cn1cc(-c2csc(-c3c[nH]c4ccc(F)cc34)n2)c2ccnc(Cl)c21`, the growth is 70.8% (inactive).

Turning to `CC(C)(C)c1cc(Cl)c(O)c(CNCCO)c1`, the growth is 104% (inactive).

`Oc1c(CN2CCCC2)cc(CSCc2ccccc2)c2cccnc12`: the growth is 34.8% (inactive).

`O=C(CCSc1nnc2n(Cc3ccccc3)c(=O)c3c4c(sc3n12)CCCC4)N1CCN(c2ccccc2)CC1`: the growth is 96.5% (inactive).

As to `O=c1c2c3c(sc2n2c(-c4cc(-c5ccccc5)no4)nnc2n1Cc1ccccc1)CCCC3`, the growth is 101% (inactive).

Turning to `CCOC(=O)C1=C(C)/C(=C\c2[nH]c(C)c(C(=O)OCC)c2C)N=C1C`, the growth is 109% (inactive).

As to `NS(=O)(=O)c1ccc(C(=O)NN2C(=O)c3c(Br)c(Br)c(Br)c(Br)c3C2=O)cc1`, the growth is 111% (inactive).

Turning to `CCN(CC)CCN1C(=O)c2c(c(C)c3c(oc4ccc(OC)cc43)c2C)C1=O`, the growth was 100% (inactive).

On to `COc1cc(Cl)c(C)cc1NC(=O)c1cc2ccccc2cc1O`, for which the growth was 17% (inactive).

As to `COc1cc(NC(=O)c2cncnc2Nc2ccc3c(ccn3Cc3ccccn3)c2)cc(OC)c1`, the growth was 67.8% (inactive).

Take `CCCCNc1nnc2n(Cc3ccccc3)c(=O)c3c4c(sc3n12)CCCC4`: the growth was 65% (inactive).

In the case of `C=CCOC(=O)C1=C(C)N(CC)C(=O)NC1c1c(Cl)n(C)c2ccccc12` (stereo not drawn), the growth was 91.2% (inactive).

On to `CNC1=CC(=O)c2c(C(=O)OC)c(C)[n+]([O-])c(C)c2C1=O`, for which the growth is 50.1% (inactive).

On to `O=C(/C=C/c1ccc(Oc2ccc(Br)cc2)cc1)c1ccc(Br)cc1`, for which the growth was 95.5% (inactive).

For the compound `CC(=O)/C(=C/c1ccc([N+](=O)[O-])cc1)C(=O)c1ccccc1`, the growth was 95.2% (inactive).

Regarding `COc1ccc2[nH]cc(-c3nc(-c4c[nH]c5c(Cl)nccc45)cs3)c2c1`, the growth is 68.6% (inactive).

For `C=C1C(=O)O[C@H]2[C@H]1CC/C(COC(=O)/C=C\C(=O)NCc1ccc(Cn3c(=O)sn(CCCCC)c3=O)cc1)=C\CC[C@@]1(C)O[C@@H]21`, the growth was 100% (inactive).

On to `O=P(O)(O)OCC1OC(n2cnc3c(NCc4ccco4)ncnc32)C(O)C1O` (stereo not drawn), for which the growth is 0.214% (active).

As to `Cc1ccc(S(=O)(=O)c2nc(-c3ccccc3)oc2Sc2nc3ccccc3s2)cc1`, the growth is 107% (inactive).

As for `CCCn1cnc2c(c1=N)C(c1ccc(F)cc1)c1sc3c(F)cccc3c1O2` (stereo not drawn), the growth was 76.9% (inactive).

For `CN1C(=O)/C(=C2\SC(=Nc3ccccc3)N(Nc3ccccc3)C2=O)c2ccccc21`, the growth is 113% (inactive).

The subject of the next assay is KM12 colon. The assay is described as above. To be noted: 10 µM unless noted.
As for `OCCNCCNC(Cc1ccc(Cl)cc1)c1ccccc1` (stereo not drawn), the growth is 90.4% (inactive).

As to `CC1=C(C(=O)Nc2nc(-c3ccc(Cl)cc3)cs2)[C@H](c2ccc(O)cc2)NC(=O)N1`, the growth was 96.9% (inactive).

In the case of `O=C(N/N=C\c1cccc([N+](=O)[O-])c1)N/N=C/c1cccc([N+](=O)[O-])c1`, the growth was 107% (inactive).

Take `CC1C(/C=N/NC(N)=S)C(C#N)(C#N)C1(C#N)C#N` (stereo not drawn): the growth was 97% (inactive).

On to `CN(C)CCCNC(=O)c1cncnc1Nc1ccc(OCc2cccc(F)c2)c(Cl)c1`, for which the growth was -32.1% (active).

For the compound `C=C1C(=O)O[C@H]2[C@H]1CC/C(COC(=O)/C=C\C(=O)NCc1ccc(Cn3c(=O)sn(CCCl)c3=O)cc1)=C\CC[C@@]1(C)O[C@@H]21`, the growth was 97.1% (inactive).

`CC1(C)OB(O)c2cc(-c3nc4ccc5[nH]ncc5c4c4c3CCCC4)ccc21`: the growth was 38.7% (inactive).

For the compound `N=C(N)c1ccc(-c2ccc(-c3ccccc3)s2)cc1`, the growth was -7.55% (active).

Consider `COc1ccc(CCN(CC(=O)N(CC(N)=O)C2CCC[C@@H]2OCc2ccccc2)C(=O)CN(C(=O)CN(CCc2ccc(Cl)cc2)C(=O)CN(C(=O)CN(C)Cc2ccccc2F)[C@H](C)C2CCCCC2)[C@H](C)C2CCCCC2)cc1OC` (stereo partly drawn), for which the growth was 20.2% (inactive).

For the compound `Cc1nnc(-c2ccc3c(c2)nc(/C=C/c2ccccc2)n3C2CCCCC2)o1`, the growth was 85.1% (inactive).

Consider `Nn1c(=O)c(=O)[nH]c2c(cnn2-c2ccccc2)c1=O`, for which the growth is 107% (inactive).

As for `O=C(O)[C@@H](Cc1ccc2ccccc2c1)NC(=O)n1c2ccccc2c2ccccc21`, the growth was 18.5% (inactive).

Take `C=CCC(CCCC)(C(=O)OCC)C(=O)OCC`: the growth is 108% (inactive).

Regarding `C#COc1cccc(Nc2ncnc3cc(NC(=O)[C@@H](C)Cl)ccc23)c1`, the growth was 14.8% [6.25 µM] (inactive).

With `CC(C)CCN(CCC(C)C)CC(O)c1cc2c(c3ccccc13)CCCC2` (stereo not drawn), the growth is 64.6% (inactive).

`O=C(CSc1nnc(-c2cc(-c3ccccc3)nc3ccccc23)n1-c1ccccc1)Nc1ccc(C(=O)/C=C/c2ccc(Cl)cc2)cc1`: the growth was 75.4% (inactive).

For `CCCCNC(=O)Oc1ccc(/C(=C(/C)Cc2ccc(OC)cc2)c2ccc(OCCN3CCCCCC3)cc2)cc1`, the growth is 60.6% (inactive).

`O=C1C(Nc2ccccn2)=C(I)C(=O)c2ncccc21`: the growth is -26.1% (active).

In the case of `Cn1cc(-c2csc(-c3c[nH]c4ccc(F)cc34)n2)c2ccnc(Cl)c21`, the growth was 55.1% (inactive).

As for `CC(C)(C)c1cc(Cl)c(O)c(CNCCO)c1`, the growth was 111% (inactive).

`Oc1c(CN2CCCC2)cc(CSCc2ccccc2)c2cccnc12`: the growth is 20.1% (inactive).

Take `O=C(CCSc1nnc2n(Cc3ccccc3)c(=O)c3c4c(sc3n12)CCCC4)N1CCN(c2ccccc2)CC1`: the growth is 92.9% (inactive).

`O=c1c2c3c(sc2n2c(-c4cc(-c5ccccc5)no4)nnc2n1Cc1ccccc1)CCCC3`: the growth is 95.5% (inactive).

Turning to `CCOC(=O)C1=C(C)/C(=C\c2[nH]c(C)c(C(=O)OCC)c2C)N=C1C`, the growth was 81.9% (inactive).

Regarding `NS(=O)(=O)c1ccc(C(=O)NN2C(=O)c3c(Br)c(Br)c(Br)c(Br)c3C2=O)cc1`, the growth is 97.5% (inactive).

In the case of `CCN(CC)CCN1C(=O)c2c(c(C)c3c(oc4ccc(OC)cc43)c2C)C1=O`, the growth is 99.5% (inactive).

For the compound `COc1cc(Cl)c(C)cc1NC(=O)c1cc2ccccc2cc1O`, the growth is 9.32% (active).

In the case of `COc1cc(NC(=O)c2cncnc2Nc2ccc3c(ccn3Cc3ccccn3)c2)cc(OC)c1`, the growth was 33.7% (inactive).

Take `CCCCNc1nnc2n(Cc3ccccc3)c(=O)c3c4c(sc3n12)CCCC4`: the growth was 49.8% (inactive).

On to `C=CCOC(=O)C1=C(C)N(CC)C(=O)NC1c1c(Cl)n(C)c2ccccc12` (stereo not drawn), for which the growth was 85.7% (inactive).

On to `CNC1=CC(=O)c2c(C(=O)OC)c(C)[n+]([O-])c(C)c2C1=O`, for which the growth is 61.3% (inactive).

Turning to `O=C(/C=C/c1ccc(Oc2ccc(Br)cc2)cc1)c1ccc(Br)cc1`, the growth is 95.7% (inactive).

For `CC(=O)/C(=C/c1ccc([N+](=O)[O-])cc1)C(=O)c1ccccc1`, the growth is 58.9% (inactive).

As to `COc1ccc2[nH]cc(-c3nc(-c4c[nH]c5c(Cl)nccc45)cs3)c2c1`, the growth is 33.3% (inactive).

Consider `C=C1C(=O)O[C@H]2[C@H]1CC/C(COC(=O)/C=C\C(=O)NCc1ccc(Cn3c(=O)sn(CCCCC)c3=O)cc1)=C\CC[C@@]1(C)O[C@@H]21`, for which the growth is 98.8% (inactive).

With `O=P(O)(O)OCC1OC(n2cnc3c(NCc4ccco4)ncnc32)C(O)C1O` (stereo not drawn), the growth is 44.1% (inactive).

In the case of `Cc1ccc(S(=O)(=O)c2nc(-c3ccccc3)oc2Sc2nc3ccccc3s2)cc1`, the growth was 97.2% (inactive).

As for `CCCn1cnc2c(c1=N)C(c1ccc(F)cc1)c1sc3c(F)cccc3c1O2` (stereo not drawn), the growth is 36.1% (inactive).

For `CN1C(=O)/C(=C2\SC(=Nc3ccccc3)N(Nc3ccccc3)C2=O)c2ccccc21`, the growth is 103% (inactive).
